# From PubChem BioAssay (NCI)
# This is part of a sample that, as a whole, favours compounds with a hit. Of some 79,000 tested, about 15% had one in any assay. Values without a mark were called inactive. Activity calls are given as the source filed them. No stated cut-off is given here; in the data, active means growth inhibition above about 70%; inactive means the rest.
# Key:
# [1] = NCI Yeast Anticancer Drug Screen. Data for the rad50 strain (AID 155);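 further: 0% = growth of vehicle-only cultures of the same strain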; conditions: S. cerevisiae rad50 strain growth inhibition, stronger effect = higher value
# Procedure, shortened: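 A DNA repair-deficient yeast mutant serves as the test organism; compound-induced growth inhibition is calculated against vehicle-treated cells.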
# [2] = NCI Yeast Anticancer Drug Screen. Data for the mec2-1 strain (AID 157); conditions: S. cerevisiae mec2-1 strain, stronger effect = higher value
# Procedure, shortened: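 Each compound was tested on mec2-1 yeast, a strain altered in DNA damage repair or cell cycle control. Growth inhibition is reported relative to vehicle.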
# [3] = NCI Yeast Anticancer Drug Screen. Data for the sgs1 mgt1 strain (AID 161);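 further: 0% = growth of cultures given vehicle only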; conditions: S. cerevisiae sgs1 mgt1 strain, stronger effect = higher value
# Procedure, shortened: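 Read-out: growth inhibition vs vehicle controls. Cells: mutant yeast strain deficient in DNA damage repair.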
# [4] = NCI Yeast Anticancer Drug Screen. Data for the cln2 rad14 strain (AID 165);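 further: 0% = growth equal to vehicle treated cultures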; conditions: S. cerevisiae cln2 rad14 strain, stronger effect = higher value
# Procedure, shortened: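 Test compounds were added to cln2 rad14 yeast cultures; inhibition of growth was then determined by comparison with vehicle treatment.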
# [5] = NCI Yeast Anticancer Drug Screen. Data for the bub3 strain (AID 167); conditions: S. cerevisiae bub3 mutant strain, stronger effect = higher value
# Procedure, shortened: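 Inhibition values come from growth of compound-treated mutant yeast normalised to vehicle-treated controls.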
# [6] = NCI Yeast Anticancer Drug Screen. Data for the mlh1 rad18 strain (AID 175); conditions: S. cerevisiae mlh1 rad18 strain growth inhibition, stronger effect = higher value
# Procedure, shortened: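 Inhibition values reflect reduced growth of mutant yeast versus vehicle-treated controls following compound exposure; the mutations affect DNA damage repair.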
# [7] = at 5.0 µM (retest, dose inferred, filed as 0.5)
# [8] = at 50.0 µM (retest, dose inferred, filed as 5.0)
Structure (SMILES),"growth inhibition [1, 7]","growth inhibition [1, 8]",growth inhibition ([1]; at 50.0 µM),"growth inhibition [2, 7]","growth inhibition [2, 8]",growth inhibition ([2]; at 50.0 µM),"growth inhibition [3, 7]","growth inhibition [3, 8]",growth inhibition ([3]; at 50.0 µM),"growth inhibition [4, 7]","growth inhibition [4, 8]",growth inhibition ([4]; at 50.0 µM),"growth inhibition [5, 7]","growth inhibition [5, 8]",growth inhibition ([5]; at 50.0 µM),"growth inhibition [6, 7]","growth inhibition [6, 8]",growth inhibition ([6]; at 50.0 µM)
CCCCCCOC(=O)CCC(=O)OCCCCCC,-7%,-20%,-2.7%,-3%,-20%,17.9%,-1%,15%,23.5%,32%,23%,41.1%,16%,43%,63.8%,-15%,-9%,24.1%
CCCCCCCCCCCc1ccn[nH]1,-7%,98% (active),98.4% (active),3%,99% (active),99.3% (active),9%,99% (active),99.3% (active),-18%,99% (active),98.3% (active),14%,98% (active),99% (active),-3%,98% (active),98.9% (active)
O=C1CSC(=S)N1c1ccc(F)cc1F,8%,86% (active),89.8% (active),-2%,82% (active),22.6%,10%,78% (active),65.2%,-3%,16%,-9%,-3%,84% (active),83.8% (active),3%,89% (active),70.2% (active)
NC(=S)NNC(=O)c1cccnc1,4%,78% (active),-5.1%,1%,39%,-5.95%,2%,46%,45.6%,5%,75% (active),-31.4%,2%,82% (active),0.15%,-1%,68%,50.8%
O=C(COc1ccc2ccccc2c1)NC1c2ccccc2Oc2ccccc21,77% (active),93% (active),74.2% (active),91% (active),97% (active),17.4%,95% (active),97% (active),69.3%,98% (active),94% (active),12%,92% (active),96% (active),15.6%,82% (active),96% (active),63%
Cc1cc(O)ccc1SC#N,-11%,53%,87.2% (active),-22%,32%,80% (active),-13%,28%,79.9% (active),-3%,21%,73.4% (active),-11%,57%,79.3% (active),7%,66%,83.5% (active)
O=C(Nc1ccc(Br)cc1)c1cc(Br)c(O)c(Br)c1O,21%,99% (active),58.1%,9%,99% (active),98.8% (active),29%,99% (active),59.9%,-5%,99% (active),92.2% (active),11%,99% (active),98.4% (active),24%,99% (active),98% (active)
CCC1CCCN1CCOC(=O)C(c1ccccc1)C1C=CCC1 (configuration not stated),31%,51%,52.9%,23%,58%,33.9%,40%,74% (active),72% (active),32%,62%,62.4%,40%,60%,48.6%,60%,79% (active),63%
CCNC(=S)N/N=C(\C)c1cccc(C)n1,-5%,21%,54.6%,-37%,34%,76.3% (active),-31%,22%,54.7%,-21%,24%,50.9%,-20%,27%,62%,-9%,21%,37.2%
